This passage reports inhibition results from PubChem BioAssay.

The term inhibition denotes the change of the read-out against control, counted positive when it falls.

Activity calls are given as the source filed them. How the calls were made is not given here.

The assay deals with Pantothenate synthetase (Mycobacterium tuberculosis (strain ATCC 25618 / H37Rv)) (UniProt P9WIL5). In words: Recombinant Mtb pantothenate synthetase (PanC) inhibitors, coupled enzyme, confirmatory (AID 375).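 Further: 0% = full reaction with vehicle and 100% = no enzyme background.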 The settings on record: coupled enzyme assay; at 10 µM, active compounds read high.
Chain of Pantothenate synthetase (Mycobacterium tuberculosis (strain ATCC 25618 / H37Rv)) (P9WIL5 whole entry, looked up): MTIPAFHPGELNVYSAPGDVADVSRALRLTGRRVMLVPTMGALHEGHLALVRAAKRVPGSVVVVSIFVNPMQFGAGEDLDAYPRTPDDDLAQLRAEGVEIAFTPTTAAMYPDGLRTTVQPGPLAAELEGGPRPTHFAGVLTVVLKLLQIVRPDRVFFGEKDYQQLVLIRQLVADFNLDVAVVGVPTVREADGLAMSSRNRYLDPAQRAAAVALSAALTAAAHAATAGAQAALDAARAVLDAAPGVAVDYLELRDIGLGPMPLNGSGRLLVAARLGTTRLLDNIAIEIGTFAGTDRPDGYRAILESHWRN
With `Cc1ccc(CSC2=NCCN2C(=O)c2ccco2)cc1`, the inhibition is 0% (inactive).
In the case of `Cc1ccc(NC(=O)CSc2nnc(CSc3nc(C)cc(C)n3)n2Cc2ccco2)c(C)c1` it was 0% (inactive); in that of `O=C(NCCCNC(=O)c1ccccn1)c1ccccn1`, 12% (inactive); in that of `CCOC(=O)c1cc2sccc2n1Cc1ccccc1`, 1% (inactive).
`O=C(OCCN(CCOC(=O)c1ccncc1)S(=O)(=O)c1cccs1)c1ccncc1`: the inhibition is 0% (inactive).
Take `O=C1COc2ccc(C(=O)NCc3ccco3)cc2N1`: the inhibition is 0% (inactive).
For the compound `COc1ccc(-c2ccc(-c3noc(-c4ccccc4OC)n3)c(OC)n2)cc1`, the inhibition is 0% (inactive).
In the case of `CN(C)c1oc(-c2ccccc2Cl)nc1C#N` it was 4% (inactive); in that of `O=C(COC(=O)CCC(=O)c1cccs1)NCc1ccco1`, 0% (inactive); in that of `Cc1c(C#N)c2ccccc2n1CC(=O)N1CCc2ccccc2C1`, 0% (inactive).
For `COc1ccc(C2C(C(C)=O)=C(C)N=c3s/c(=C/c4ccc5c(c4)OCO5)c(=O)n32)cc1` (stereo not given), the inhibition is 0% (inactive).
In the case of `O=c1/c(=C/c2ccco2)sc2nc(-c3ccccc3Br)nn12` it was 0% (inactive); in that of `O=C1c2ccccc2C(=O)N1C/C=C/CN1C(=O)c2ccccc2C1=O`, 0% (inactive).
Turning to `Cc1ccc(Cn2nnc3c(=O)[nH]c(C4CCN(C(=O)c5cccs5)CC4)nc32)cc1`, the inhibition is 0% (inactive).
`Cn1c(SCC(=O)c2ccc(-c3ccccc3)cc2)nnc1-c1ccco1`: the inhibition was 2% (inactive).
In the case of `CCOc1nc(OCC)nc(N2CCC(C)CC2)n1`, the inhibition was 0% (inactive).
Consider `c1cncc(-c2nnc3sc(-c4ccco4)nn23)c1`, for which the inhibition was 0% (inactive).
As for `COc1ccc(-c2nc(C)sc2CC(=O)O)cc1`, the inhibition is 4% (inactive).
On to `Cc1ccc(Cn2c(=N)c(C(=O)NCc3ccco3)cc3c(=O)n4ccccc4nc32)cc1`, for which the inhibition is 1% (inactive).
Consider `Cc1ccc2occ(CN3CCN(c4ccccc4)CC3)c(=O)c2c1`, for which the inhibition was 0% (inactive).
On to `Cn1c(-c2ccc(F)cc2)cnc1SCC(=O)Nc1ccccc1N1CCOCC1`, for which the inhibition is 0% (inactive).
On to `O=C(CCCC(=O)OCC(=O)NC1CCCC1)Nc1ccccn1`, for which the inhibition is 4% (inactive).
In the case of `N#Cc1c(NC(=O)COC(=O)C2CC3C=CC2C3)oc(-c2ccccc2)c1-c1ccccc1` (stereo not given) it was 1% (inactive); in that of `CC(C)Cn1c(CN(Cc2ccccc2)Cc2ccccc2)nc2c1c(=O)n(C)c(=O)n2C`, 5% (inactive).
With `CN(CC(=O)N1CCCCC1)S(=O)(=O)c1cccc2cccnc12`, the inhibition was 0% (inactive).
On to `COC(=O)CC1SCCNC1=O` (stereo not given), for which the inhibition is 0% (inactive).
`CCCn1c(-c2ccc(F)cc2)cnc1SCC(=O)O`: the inhibition is 0% (inactive).
With `Cc1nc2scc(-c3ccco3)c2c(=O)n1/N=C/N(C)C`, the inhibition was 0% (inactive).
For the compound `CCCn1c(N)c(C(=O)CSc2nnc(Cc3ccccc3)o2)c(=O)n(C)c1=O`, the inhibition is 2% (inactive).
As for `CCc1[nH]nc2c1C(c1ccncc1)C(C#N)=C(N)O2` (stereo not given), the inhibition is 4% (inactive).
In the case of `O=C(COc1ccc2c(c1)OCO2)NC12CC3CC(CC(C3)C1)C2`, the inhibition is 4% (inactive).
As for `O=C(Nn1c(C2CC2)nc2ccccc2c1=O)c1ccco1`, the inhibition was 0% (inactive).
Take `CCOc1ccc2ccccc2c1/C=N/n1cncn1`: the inhibition is 0% (inactive).
In the case of `CCC(=O)Nc1ccc2nc(SCC(=O)N3CCCC3)sc2c1`, the inhibition was 0% (inactive).
As for `CCOC(=O)C1CCCN(Cc2nc(N)nc(Nc3ccccc3)n2)C1` (stereo not given), the inhibition is 10% (inactive).
Consider `COc1cccc(OC)c1C(=O)N1CCN(S(=O)(=O)c2ccccc2)CC1`, for which the inhibition is 0% (inactive).
In the case of `COc1ccc(CCNC(=O)c2ccncc2)cc1OC`, the inhibition was 4% (inactive).
`Cc1ccc(N2CCN(C(=S)c3ccc(N(C)C)cc3)CC2)cc1`: the inhibition is 10% (inactive).
The value for `CCCCc1ccc(NC(=O)c2c(C)noc2C)cc1` was 8% (inactive); that for `CCCCNc1cc(C)oc(=O)c1C(C)=O` was 4% (inactive).
